Test [1] concerns the target Acetylcholinesterase (Homo sapiens) (UniProt P22303). The test can be described thus: Acetylcholinesterase (AChE) small molecule antagonists: colormetric cell-based qHTS assay (AID 1347395). Note: nearly all actives have a fitted effect of over 30% in size. Note: potency is the fitted concentration of half-maximal effect. In a few lines:
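In this cell-based qHTS, attached SH-SY5Y cells were treated with test chemicals for 30 min, after which acetylthiocholine hydrolysis was followed by DTNB colour development over 90 min at 37 C.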
For orientation: qHTS replaces the single test concentration by a dilution series.

Test [2] has the same target. The test can be described thus: Acetylcholinesterase (AChE) small molecule antagonists: enzyme-based qHTS assay (AID 1347397). Note: nearly all actives have a fitted effect of over 55% in size. Note: potency is the fitted concentration of half-maximal effect. The settings on record: Potency: AChE enzyme activity inhibition; outcome: AChE enzyme activity inhibition. The gist of the method:
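Compound or DMSO vehicle was pin-transferred onto recombinant human AChE (50 mU/mL as dispensed) and left 30 min at room temperature. Acetylthiocholine with DTNB then started the reaction, read colorimetrically 10 min later.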

Test [3] has the same target. The test can be described thus: Acetylcholinesterase (AChE) small molecule antagonists: enzyme-based qHTS assay with human liver microsomes (AID 1347399). Note: nearly all actives have a fitted effect of over 60% in size. The settings on record: Potency: qHTS inhibition; outcome: qHTS inhibition. In a few lines: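 Recombinant human AChE (50 mU/mL in the enzyme mix) and human liver microsomes (0.25 mg/mL final) were preincubated with compound and NADPH (0.25 mg/mL final) for 30 min at 37 C. Acetylthiocholine/DTNB was then added; thiocholine was read colorimetrically after 10 min at room temperature.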

Inconclusive results are not listed. Active and inactive are the calls of the source. Calls come from the whole dose curve.

Acetylcholinesterase (Homo sapiens), sequence (P22303 whole entry, looked up): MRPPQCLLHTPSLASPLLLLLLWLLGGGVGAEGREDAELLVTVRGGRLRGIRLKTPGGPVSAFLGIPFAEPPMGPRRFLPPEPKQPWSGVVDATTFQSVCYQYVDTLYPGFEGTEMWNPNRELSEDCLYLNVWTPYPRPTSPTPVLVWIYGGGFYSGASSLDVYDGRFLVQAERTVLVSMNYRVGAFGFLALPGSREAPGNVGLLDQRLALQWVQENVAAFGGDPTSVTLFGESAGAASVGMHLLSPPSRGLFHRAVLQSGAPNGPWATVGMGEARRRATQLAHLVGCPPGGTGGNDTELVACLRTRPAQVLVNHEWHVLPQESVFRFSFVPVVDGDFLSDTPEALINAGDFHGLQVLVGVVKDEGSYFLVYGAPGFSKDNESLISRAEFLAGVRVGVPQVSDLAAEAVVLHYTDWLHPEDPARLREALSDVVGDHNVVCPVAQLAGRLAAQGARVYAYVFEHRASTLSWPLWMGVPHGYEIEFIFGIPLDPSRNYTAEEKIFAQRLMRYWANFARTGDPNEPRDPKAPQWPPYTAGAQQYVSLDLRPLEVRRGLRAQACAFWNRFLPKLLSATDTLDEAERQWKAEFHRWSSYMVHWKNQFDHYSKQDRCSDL

Take `Cc1ccsc1/C=C/C1=NCCCN1C`: the Potency in test [1] was 17.4 µM (active). Further, the Potency entry in test [2] and in test [3] was “inactive” each time.
Take `OC1(c2ccccc2)CCNCC1`: the Potency entry in test [1], in test [2] and in test [3] was “inactive” throughout.
In the case of `Oc1ccc(C2CNCCc3c2cc(O)c(O)c3Cl)cc1` (configuration not stated), the Potency result in test [1], in test [2] and in test [3] was “inactive” in each case.
Turning to `COc1c(C)c2c(c(O)c1C/C=C(\C)CCC(=O)OCCN1CCOCC1)C(=O)OC2`, the Potency in test [1] was 27.5 µM (active). In addition, the Potency result in test [2] and in test [3] was “inactive” throughout.
Regarding `CCCCCCCCCCCCCC[P+](CCCC)(CCCC)CCCC` (tested in a mixture with another compound), the Potency entry in test [1], in test [2] and in test [3] was “inactive” throughout.
Turning to `Cc1oc(=O)oc1COC(=O)[C@@H]1N2C(=O)[C@@H](NC(=O)[C@H](N)c3ccccc3)[C@H]2SC1(C)C`, the Potency entry in test [1], in test [2] and in test [3] was “inactive” throughout.
Take `CCCCC(CC)COCCO` (configuration not stated): the Potency result in test [1], in test [2] and in test [3] was “inactive” throughout.
Take `CC(C)c1cccc(C(C)C)c1NC(=O)NS(=O)(=O)c1cc(C(C)(C)O)co1`: the Potency result in test [1], in test [2] and in test [3] was “inactive” throughout.
For the compound `CC1=C(C)C(=O)C(CCCCC#CCCCC#CCO)=C(C)C1=O`, the Potency entry in test [1], in test [2] and in test [3] was “inactive” in each case.
Take `CC1(COc2ccc(CC3SC(=O)NC3=O)cc2)CCCCC1` (configuration not stated): the Potency entry in test [1], in test [2] and in test [3] was “inactive” in each case.
On to `CC(C)=CCC/C(C)=C/C=N/O`, for which the Potency entry in test [1], in test [2] and in test [3] was “inactive” in each case.
Consider `CC(C(O)c1ccccc1)N(C)CCOC(c1ccccc1)c1ccccc1` (configuration not stated), for which the Potency result in test [1], in test [2] and in test [3] was “inactive” throughout.
As for `C[Si](C)(C)C`, the Potency result in test [1], in test [2] and in test [3] was “inactive” each time.
For the compound `CCOC(=O)c1ccc(N(C)C)cc1`, the Potency result in test [1], in test [2] and in test [3] was “inactive” in each case.
Take `COc1ccc(C(=O)NCc2ccc(OCCN(C)C)cc2)cc1OC`: the Potency in test [1] was 6.92 µM (active); in test [2], 27.5 µM (active). Further, the Potency entry in test [3] was “inactive”.
Take `CCC(C)COC(=O)CC(C)C` (configuration not stated): the Potency entry in test [1], in test [2] and in test [3] was “inactive” throughout.
`CN(C)CC/C=C1\c2ccccc2Sc2ccc(Cl)cc21`: the Potency entry in test [1], in test [2] and in test [3] was “inactive” in each case.
On to `CC1(CN2CCC(n3c(=O)[nH]c4ccccc43)CC2)OCc2ccccc2-n2cccc21` (configuration not stated), for which the Potency entry in test [1], in test [2] and in test [3] was “inactive” each time.
Take `CC(=O)S[C@@H]1CC2=CC(=O)CC[C@]2(C)[C@H]2CC[C@@]3(C)[C@@H](CC[C@@]34CCC(=O)O4)[C@H]12`: the Potency result in test [1], in test [2] and in test [3] was “inactive” in each case.
Regarding `O=C1C=CC(=O)N1c1ccc(Cc2ccc(N3C(=O)C=CC3=O)cc2)cc1`, the Potency result in test [1], in test [2] and in test [3] was “inactive” each time.
With `CCC(Cc1ccccc1)(C(=O)c1ccc(N2CCOCC2)cc1)N(C)C` (configuration not stated), the Potency entry in test [1], in test [2] and in test [3] was “inactive” each time.
Regarding `CC(=O)[C@H]1CC[C@H]2[C@@H]3C=CC4=CC(=O)CC[C@@]4(C)[C@@H]3CC[C@]12C`, the Potency entry in test [1], in test [2] and in test [3] was “inactive” in each case.
As to `O=C(Nc1ccc2c(O)c(N=Nc3ccc(N=Nc4ccc(S(=O)(=O)O)cc4)cc3)c(S(=O)(=O)O)cc2c1)c1ccccc1`, the Potency entry in test [1], in test [2] and in test [3] was “inactive” throughout.
`CN1C(=O)OC(C)(C)C1=O`: the Potency result in test [1], in test [2] and in test [3] was “inactive” in each case.

Values taken from PubChem BioAssay (Tox21).
